GLS inh – glutaminase GLS (human) inhibition; Potency, µM (series often up to 45.5 µM), for inactives: at the top dose activity change, negative = inhibition, usual class: inhibitors; hit rate 0.21% among 410,000; O94925; GLS enzymatic activity, qHTS titration; further: on the % scale 0 is the no-effect control and ±100 the full control effect
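Read-out is an Amplex red fluorescence increase coupled through glutamate oxidase and HRP, measured before and after 30 min room-temperature incubation. hKGA is in 45 mM KH2PO4 (pH 8.2) with 0.02% Tween-20; glutamine added as 1mM solution.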
Pol kappa inh-1 – inhibitors of human DNA polymerase kappa; AID 588579; purified Pol kappa, fluorescent DNA synthesis assay, 10 min; hit rate 0.53% among 400,000; Q9UBT6; Potency, µM (titrated, usually from 107 µM), for inactives: top-dose activity, negative = inhibition, most hits filed as inhibitors; further: on the % scale 0 is the no-effect control and ±100 the full control effect
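Pol kappa 10 nM + cpd, 15 min RT; start w/ substrate 50 nM final; fluorescence kinetic read, 0 and 10 min. Neg ctrl: buffer, no enzyme.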
Pol eta inh-1 – inhibitors of human DNA polymerase eta. recombinant Pol eta, fluorescent DNA replication assay. hit rate 1.2% among 390,000. Potency, µM (highest dose often 114 µM), inactives show top-dose activity change, negative = inhibition, actives largely listed as inhibitors; further: on the % scale 0 is the no-effect control and ±100 the full control effect
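Fluorescent replication assay: 50 nM final substrate added after a 15 min room-temperature compound preincubation with 10 nM enzyme. Signal taken at 0 min and again at 10 min.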
Pol iota inh – DNA polymerase iota (human) inhibition | Q9UNA4 | Pol iota fluorescent replication assay, 10 min | Potency, µM (top dose mostly 115 µM), without a hit: at the highest dose activity, negative = inhibition, actives largely listed as inhibitors | hit rate 1% among 390,000 | AID 588590
Target sequence (Q9UNA4 whole entry, looked up): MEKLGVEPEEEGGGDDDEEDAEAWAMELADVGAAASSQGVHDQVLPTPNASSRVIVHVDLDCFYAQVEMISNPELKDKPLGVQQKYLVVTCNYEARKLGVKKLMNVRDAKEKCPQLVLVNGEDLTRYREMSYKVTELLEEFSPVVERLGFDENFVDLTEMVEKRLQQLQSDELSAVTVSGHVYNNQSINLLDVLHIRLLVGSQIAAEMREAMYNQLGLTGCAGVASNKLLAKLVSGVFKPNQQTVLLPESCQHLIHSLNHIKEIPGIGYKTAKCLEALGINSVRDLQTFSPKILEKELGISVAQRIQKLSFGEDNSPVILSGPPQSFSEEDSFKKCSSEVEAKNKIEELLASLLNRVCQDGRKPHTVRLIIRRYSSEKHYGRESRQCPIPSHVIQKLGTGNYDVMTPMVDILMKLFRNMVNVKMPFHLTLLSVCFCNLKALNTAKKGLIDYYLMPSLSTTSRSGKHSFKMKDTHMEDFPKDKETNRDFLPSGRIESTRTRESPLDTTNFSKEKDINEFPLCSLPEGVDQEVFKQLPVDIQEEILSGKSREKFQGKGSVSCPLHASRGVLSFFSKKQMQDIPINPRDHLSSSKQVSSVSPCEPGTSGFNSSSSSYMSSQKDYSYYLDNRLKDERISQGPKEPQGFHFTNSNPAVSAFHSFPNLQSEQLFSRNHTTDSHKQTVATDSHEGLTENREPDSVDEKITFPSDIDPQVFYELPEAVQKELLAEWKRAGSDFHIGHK
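Pol iota at 10 nM preincubated 15 min with compounds at room temperature; reaction started with fluorescent substrate, 50 nM final. Fluorescence read kinetically at 0 and 10 min; buffer-only wells as negative control.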
POLB inh – blocks human DNA polymerase beta activity. P06746. Pol beta primer extension/strand displacement, fluorescence kinetic. Potency, µM (highest dose often 114 µM), for the others: at the top dose activity change, negative = inhibition, actives largely listed as inhibitors. hit rate 1.3% among 340,000. AID 485314; further: on the % scale 0 is the no-effect control and ±100 the full control effect
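Reaction started by 50 nM substrate onto compound-treated Pol beta (10 nM, 15 min preincubation, room temperature); plates read at 0 min and 10 min. Normalized concentration-effect data fitted by four-parameter Hill equation.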
APEX1 inh – blocks human APE1 abasic DNA cleavage | P27695 | recombinant APE1, TAMRA/BHQ-2 abasic DNA cleavage fluorescence | Potency, µM (titrated, usually from 65.8 µM), inactives show top-dose activity change, negative = inhibition, usual class: inhibitors | hit rate 0.35% among 350,000 | AID 2517;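 further: plate controls were vehicle for no effect and reference inhibitor for full effect; nearly all actives have a fitted effect of over 55% in size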
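Compound pre-exposure to 0.75 nM APE1, 15 min at ambient temperature. Reaction initiated with 50 nM TAMRA/BHQ-2 THF substrate, read immediately in kinetic mode, 525 nm excitation, 598 nm emission.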
PGK validate – TbPGK inhibition, hit validation; shares compounds with Pol kappa inh-1; TbPGK coupled GAPDH assay, Kinase-Glo luminescence; Potency, µM (titrated, usually from 57.5 µM), for inactives: top-dose activity change, negative = inhibition, usual class: inhibitors; hit rate 79% among 500; further: on the % scale 0 is the no-effect control and ±100 the full control effect; nearly all actives have a fitted effect of over 65% in size
POLI cherry-pick – Human Pol iota inhibitor confirmatory assay; hit rate 77% among 1,500; Potency, µM, actives largely listed as inhibitors; Pol iota primer extension, TAMRA/BHQ fluorescence; shares compounds with Pol kappa inh-1
Pol kappa inh-2 – Pol kappa (human) inhibition, cherry-pick confirmation | purified Pol-kappa, fluorescent strand-displacement substrate | shares compounds with Pol eta inh-1 | Potency, µM, most hits filed as inhibitors | hit rate 76% among 920
Pol eta inh-2 – Pol eta (human) inhibition, cherry-pick confirmation; Pol eta primer extension, TAMRA/BHQ fluorescence, 10 min; AID 720502; Potency, µM, most hits filed as inhibitors; shares compounds with Pol eta inh-1; hit rate 64% among 2,600
Numbers without * were called inactive; [ ] = remark or other dose. Compounds with a hit are over-represented: about 2.4% of the library has one in this group of screens. The call rests on the fitted dose curve; in most records, active means well fitted curve in the direction sought with a large enough effect; inconclusive means small, poorly fitted or top-dose-only effect, or another doubt; inactive means no such curve, though single readings can be large; an effect the other way counts as inactive or inconclusive. Potency means the concentration at half of the fitted maximal effect.

O=C(N/N=C/c1ccccc1)c1ccc(NC(=O)c2ccc(F)cc2)cc1 was read as GLS inh -12%, Pol kappa inh-1 0%, Pol eta inh-1 -14%, Pol iota inh 131%, POLB inh -2% and APEX1 inh 35%.
O=C(Nc1ccncc1)c1ccccc1F was read as GLS inh -14%, Pol kappa inh-1 -9%, Pol eta inh-1 3%, Pol iota inh -2%, POLB inh 14% and APEX1 inh 3%.
Screening CC(=O)Nc1ccc(NC(=O)CSc2nc(N)c(NC(=O)c3ccccc3F)c(=O)[nH]2)cc1 returned GLS inh 9%, Pol kappa inh-1 inconclusive, Pol eta inh-1 25µM*, Pol iota inh 40µM*, POLB inh inconclusive, APEX1 inh 6%, POLI cherry-pick 67*, Pol kappa inh-2 inconclusive and Pol eta inh-2 inconclusive.
`CCOc1ccc(NS(=O)(=O)c2ccc3[nH]cc(C(=O)NC(C)CC)c(=O)c3c2)cc1` (stereo unspecified) gave GLS inh 11%, Pol kappa inh-1 -26%, Pol eta inh-1 inconclusive, Pol iota inh -32%, POLB inh 39% and APEX1 inh 1%.
Screening COc1cc(/C=C(\C#N)c2nc3ccccc3s2)cc([N+](=O)[O-])c1O returned GLS inh -18%, Pol kappa inh-1 89µM*, Pol eta inh-1 inconclusive, Pol iota inh inconclusive, POLB inh 40µM*, APEX1 inh inconclusive, POLI cherry-pick 75* and Pol eta inh-2 76*.
For O=C(CSc1ncn[nH]1)Nc1ccc(S(=O)(=O)Nc2ncccn2)cc1 the results were GLS inh -3%, Pol kappa inh-1 15%, Pol eta inh-1 -15%, Pol iota inh 5%, POLB inh 6% and APEX1 inh -3%.
CS(=O)(=O)N1CCC(C(=O)N2CCc3ccccc3C2)CC1 was read as GLS inh 7%, Pol kappa inh-1 4%, Pol eta inh-1 7%, Pol iota inh 16%, POLB inh 17% and APEX1 inh -2%.
For CCN(CC)CCOC(=O)c1ccc(NC(=O)c2nn(-c3ccc(C)cc3)c(=O)c3c2c2ccccc2n3C)cc1 the results were GLS inh 3%, Pol kappa inh-1 -7%, Pol eta inh-1 79µM*, Pol iota inh inconclusive, POLB inh 7.9µM*, POLI cherry-pick inconclusive, Pol kappa inh-2 inconclusive and Pol eta inh-2 inconclusive.
For Cc1nc2ccc(NC(=O)CS(=O)(=O)c3ccc(F)cc3)cc2s1 the results were GLS inh 14%, Pol kappa inh-1 -5%, Pol eta inh-1 2%, Pol iota inh 7% and APEX1 inh 4%.
Screening CCOC(=O)c1cc(-c2ccco2)nc2c1c(C)nn2CCC#N returned GLS inh -4%, Pol kappa inh-1 -22%, Pol eta inh-1 inconclusive, Pol iota inh 2%, POLB inh -1% and APEX1 inh -4%.
`Cc1ccc(CNc2ccc(O)cc2)cc1` gave Pol kappa inh-1 inconclusive, Pol eta inh-1 28µM*, Pol iota inh 3.5µM*, POLB inh inconclusive, APEX1 inh -9%, POLI cherry-pick inconclusive and Pol eta inh-2 inconclusive.
Cc1c(Br)c(=O)oc2c(Br)c(O)c(O)cc12 was read as GLS inh 16%, Pol kappa inh-1 22µM*, Pol eta inh-1 3.2µM*, Pol iota inh 13µM*, POLB inh 4.5µM*, APEX1 inh 3%, PGK validate 6.5µM*, POLI cherry-pick 24* and Pol eta inh-2 5.4*.
`CC1(C)CC(=O)c2c(oc3ccc(NS(=O)(=O)c4cccc5cccnc45)cc23)C1` gave GLS inh 1%, Pol kappa inh-1 -7%, Pol eta inh-1 -12%, Pol iota inh -13%, POLB inh 0% and APEX1 inh -10%.
For Cc1ccc(NC(=O)CN2C(=O)NC3(CCc4ccccc43)C2=O)cc1 (stereo unspecified) the results were GLS inh 6%, Pol kappa inh-1 0%, Pol eta inh-1 1%, Pol iota inh -23%, POLB inh 3% and APEX1 inh 23%.
`O=C(O)CCCCCN1C(=O)/C(=C\c2cn(-c3ccccc3)nc2-c2cccs2)SC1=S` gave GLS inh 28%, Pol kappa inh-1 inconclusive, Pol eta inh-1 45µM*, Pol iota inh inconclusive, POLB inh -68%, APEX1 inh -1%, POLI cherry-pick 34* and Pol eta inh-2 inconclusive.
Screening O=C(/C=C/c1ccco1)N1CCN(S(=O)(=O)c2ccccc2)CC1 returned GLS inh inconclusive, Pol kappa inh-1 inconclusive, Pol eta inh-1 18µM*, Pol iota inh 50µM*, APEX1 inh inconclusive, PGK validate 9.2µM*, Pol kappa inh-2 inconclusive and Pol eta inh-2 inconclusive.
For CC(=O)Nc1ccc(C(=O)/C=C/c2ccco2)cc1 the results were GLS inh inconclusive, Pol kappa inh-1 45µM*, Pol eta inh-1 25µM*, Pol iota inh inconclusive, POLB inh 25µM*, APEX1 inh -2%, POLI cherry-pick inconclusive and Pol eta inh-2 38*.
COc1ccc(S(=O)(=O)N2CCN(C(=O)c3cc4c(s3)CCC4)CC2)cc1 was read as GLS inh inconclusive, Pol kappa inh-1 28µM*, Pol eta inh-1 2.2µM*, Pol iota inh 2.8µM*, APEX1 inh 2.7µM*, POLI cherry-pick 3*, Pol kappa inh-2 3* and Pol eta inh-2 7.6*.
`CC(C)CC(NC(=O)c1ccccc1)C(=O)N/N=C/c1ccco1` (stereo unspecified) gave GLS inh 8%, Pol kappa inh-1 inconclusive, Pol eta inh-1 14µM*, Pol iota inh inconclusive, POLB inh 89µM*, APEX1 inh inconclusive, PGK validate inconclusive and Pol eta inh-2 inconclusive.

Assay outcomes as filed in PubChem BioAssay.
